46 compounds from paper PMC4336329 (PLoS ONE, 2015) can be followed below.

In all, about 310,000 compounds went through this assay and about 14,000 (4.5%) showed an effect of 50% or more. The effect is printed as a negative number. This is one part of a sample in which strong results are shown more often than they occur.
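Further: peak tail current of the secondary pulse compared with the same well before compound.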

The target of this assay is human ether-à-go-go-related gene (hERG) potassium channel (human, UniProt Q12809). Put plainly: primary screen, population patch clamp on CHO cells stably expressing hERG; higher = less effect of the substance.
Chain of human ether-à-go-go-related gene (hERG) potassium channel (Q12809 whole entry, looked up): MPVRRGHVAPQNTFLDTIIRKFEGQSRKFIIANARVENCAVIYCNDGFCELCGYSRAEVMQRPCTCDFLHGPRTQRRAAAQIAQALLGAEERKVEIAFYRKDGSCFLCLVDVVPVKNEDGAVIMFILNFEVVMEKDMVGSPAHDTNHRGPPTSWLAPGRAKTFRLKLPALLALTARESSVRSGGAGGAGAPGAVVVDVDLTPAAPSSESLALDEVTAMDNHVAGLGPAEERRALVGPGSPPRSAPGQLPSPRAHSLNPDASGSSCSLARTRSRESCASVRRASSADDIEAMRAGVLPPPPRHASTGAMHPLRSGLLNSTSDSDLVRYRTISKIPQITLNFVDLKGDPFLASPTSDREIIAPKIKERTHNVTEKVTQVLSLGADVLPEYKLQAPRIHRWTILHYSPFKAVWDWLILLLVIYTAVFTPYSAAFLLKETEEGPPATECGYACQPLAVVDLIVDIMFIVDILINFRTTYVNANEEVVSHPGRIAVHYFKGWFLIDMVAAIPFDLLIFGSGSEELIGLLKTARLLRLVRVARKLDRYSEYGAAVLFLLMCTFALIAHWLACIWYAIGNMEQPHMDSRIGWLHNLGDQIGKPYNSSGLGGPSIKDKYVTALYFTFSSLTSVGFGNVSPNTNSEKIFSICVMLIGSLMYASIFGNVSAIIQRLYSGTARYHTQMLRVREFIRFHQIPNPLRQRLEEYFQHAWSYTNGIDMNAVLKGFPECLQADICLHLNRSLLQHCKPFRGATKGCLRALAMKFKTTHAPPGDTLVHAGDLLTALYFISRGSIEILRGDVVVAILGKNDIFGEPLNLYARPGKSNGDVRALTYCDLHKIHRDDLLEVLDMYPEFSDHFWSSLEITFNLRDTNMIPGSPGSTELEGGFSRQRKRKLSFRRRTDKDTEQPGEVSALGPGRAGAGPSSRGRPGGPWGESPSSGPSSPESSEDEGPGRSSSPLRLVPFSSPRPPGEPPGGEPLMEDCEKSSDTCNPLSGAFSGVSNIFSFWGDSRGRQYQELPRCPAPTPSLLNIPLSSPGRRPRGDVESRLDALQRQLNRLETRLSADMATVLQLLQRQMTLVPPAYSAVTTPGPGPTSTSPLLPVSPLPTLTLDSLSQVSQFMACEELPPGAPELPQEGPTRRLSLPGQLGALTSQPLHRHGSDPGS
As to `CN(CC(=O)N1CCc2[nH]c3ccc(F)cc3c2C1)CC1OCCO1`, the “hERG current change (%, negative = inhibition) at 10uM” value is listed as 5.81%.

Take `CCOC(=O)c1sc(=NC(=O)c2ccc(OC(C)C)cc2)n(C)c1C`: the “hERG current change (%, negative = inhibition) at 10uM” value is 10.8%.

For the compound `CCOC(=O)N1CCN(CC(O)COc2c(OC)cccc2OC)CC1.Cl` (stereo not shown), the “hERG current change (%, negative = inhibition) at 10uM” value came to 2.85%.

As for `Cc1ccc(S(=O)(=O)NCC(=O)OCc2cc(=O)oc3c(C)c(C)ccc23)cc1C`, the “hERG current change (%, negative = inhibition) at 10uM” value is -16.7%.

For the compound `O=C(COc1ccccc1O)Nc1ccc(Cl)cc1`, the “hERG current change (%, negative = inhibition) at 10uM” value is given as 5.23%.

For the compound `O=C(c1ccc(C(F)(F)F)cc1)C1CCCN(C2CCSCC2)C1` (stereo not shown), the “hERG current change (%, negative = inhibition) at 10uM” value is recorded as -71.2%.

With `O=C(OCc1ccc([N+](=O)[O-])cc1)c1cc([N+](=O)[O-])ccc1N1CCOCC1`, the “hERG current change (%, negative = inhibition) at 10uM” value is -76.1%.

For `O=C(NCc1ccc(F)cc1)C1CC(=O)N(Cc2ccco2)C1` (stereo not shown), the “hERG current change (%, negative = inhibition) at 10uM” value is -17%.

`Cc1cc(Nc2cccc(F)c2)n2nc(C)nc2n1`: the “hERG current change (%, negative = inhibition) at 10uM” value is recorded as -12.1%.

With `Cc1ccc2nc(COc3ccc(Cl)cc3)cc(=O)n2c1`, the “hERG current change (%, negative = inhibition) at 10uM” value is recorded as 15%.

Consider `CCN1CCCC1CNC(=O)c1ccc2c(c1)NC(=O)/C(=C\c1ccc(C)cc1)S2` (stereo not shown), for which the “hERG current change (%, negative = inhibition) at 10uM” value was found to be -42.4%.

`C=CCN(CC=C)CCOc1ccc(C)cc1[N+](=O)[O-].O=C(O)C(=O)O`: the “hERG current change (%, negative = inhibition) at 10uM” value came to -47.3%.

Consider `CCOc1ccccc1C(=O)Nc1cnn(Cc2ccc(F)cc2)c1`, for which the “hERG current change (%, negative = inhibition) at 10uM” value is given as -58.8%.

Consider `O=C(Nc1ccnn1C1CCN(C/C=C/c2ccccc2)CC1)C1CCCC1`, for which the “hERG current change (%, negative = inhibition) at 10uM” value is given as -73%.

On to `CC(=O)N1CCN(Cc2nc3cc(NC(=O)c4ccccc4C)ccc3n2C)CC1`, for which the “hERG current change (%, negative = inhibition) at 10uM” value was 10.2%.

With `Cc1ccc(NC(=O)N2CCN(Cc3ccc4c(c3)OCO4)CC2)cc1`, the “hERG current change (%, negative = inhibition) at 10uM” value is -33.8%.

In the case of `Cc1ccc(N)c(N)c1`, the “hERG current change (%, negative = inhibition) at 10uM” value was 6.61%.

`COC(=O)c1cc(-c2ccc(NC(C)=O)cc2)nc2ccccc12`: the “hERG current change (%, negative = inhibition) at 10uM” value was 6.01%.

Turning to `C=CCn1c(SCc2cccnc2)nnc1-c1ccncc1`, the “hERG current change (%, negative = inhibition) at 10uM” value was -1.49%.

With `CCc1ccccc1N(CC(=O)N1CCN(c2ccccc2F)CC1)S(C)(=O)=O`, the “hERG current change (%, negative = inhibition) at 10uM” value was determined as 0.701%.

Consider `Cc1ccc2c(c1)c1c(n2CC(O)CNC(CO)(CO)CO)CCCC1` (stereo not shown), for which the “hERG current change (%, negative = inhibition) at 10uM” value is 0.531%.

With `CCn1cc(C(=O)Nc2ccc(C)cc2[N+](=O)[O-])c(C)n1`, the “hERG current change (%, negative = inhibition) at 10uM” value was 5.23%.

With `S=c1[nH]c2ccccc2n1CCOc1ccccc1`, the “hERG current change (%, negative = inhibition) at 10uM” value was 8.28%.

On to `N#Cc1c2c(c(NCCOCCO)n3c1nc1ccccc13)CCCC2`, for which the “hERG current change (%, negative = inhibition) at 10uM” value was -63.3%.

For the compound `Cc1nonc1C(=O)N/N=C/c1ccc(O)c(O)c1`, the “hERG current change (%, negative = inhibition) at 10uM” value worked out at -29.7%.

Regarding `Cc1cc(C(=O)CCl)c(C)n1Cc1ccco1`, the “hERG current change (%, negative = inhibition) at 10uM” value is listed as 3.06%.

As to `CC(C)(C)NC(=O)c1cnn2c1NC(c1ccc(F)cc1)CC2C(F)(F)F` (stereo not shown), the “hERG current change (%, negative = inhibition) at 10uM” value is 2.13%.

`O=C(NCC(=O)N1CCC2(CC1)NCCc1[nH]cnc12)c1ccc2ccccc2c1`: the “hERG current change (%, negative = inhibition) at 10uM” value was 11.7%.

As for `COc1ccc(NC(=O)CCN2CCN(S(=O)(=O)c3ccc(OC)cc3)CC2)cc1`, the “hERG current change (%, negative = inhibition) at 10uM” value worked out at -25%.

In the case of `Cc1nn(-c2ccccc2)c(C)c1C(=O)NCc1ccc(F)cc1`, the “hERG current change (%, negative = inhibition) at 10uM” value is on record as -53.2%.

As for `Cc1ccc(NC(=O)c2ccccc2NC(=O)c2cccs2)cc1`, the “hERG current change (%, negative = inhibition) at 10uM” value is 20.1%.

As for `Nc1c2c(nc3sc4c(c13)CCCCC4)CCCCC2`, the “hERG current change (%, negative = inhibition) at 10uM” value came out at -25.9%.

`Cc1ccc(S(=O)(=O)NC(=NC2CCCCC2)c2ccccc2)cc1`: the “hERG current change (%, negative = inhibition) at 10uM” value is -55.2%.

On to `COc1cc(CNCc2ccccn2)ccc1OCc1ccc(Cl)cc1.Cl`, for which the “hERG current change (%, negative = inhibition) at 10uM” value is reported as -56.8%.

As to `COc1ccc(CCC(=O)NCc2cn3ccc(C)cc3n2)cc1`, the “hERG current change (%, negative = inhibition) at 10uM” value is listed as -52%.

`Cc1cc(NC(=O)CSc2ccc(Cl)cc2)no1`: the “hERG current change (%, negative = inhibition) at 10uM” value is on record as -3.36%.

In the case of `COc1cc2c(cc1OC)-c1c(OC)c(OC)cc3c1C(C2)N(C)CC3` (stereo not shown), the “hERG current change (%, negative = inhibition) at 10uM” value amounted to -5.23%.

As to `O=C1C=C(c2cccc(CO)c2)C[C@@H](c2ccc(F)cc2)C1`, the “hERG current change (%, negative = inhibition) at 10uM” value is -45.3%.

Turning to `CCCNc1ccc(C(=O)OCC)cc1[N+](=O)[O-]`, the “hERG current change (%, negative = inhibition) at 10uM” value worked out at -6.67%.

`O=[N+]([O-])c1ccc(NC2CCN(Cc3ccccc3)CC2)c2ccncc12`: the “hERG current change (%, negative = inhibition) at 10uM” value is given as 6.01%.

`CN(C(=O)COC(=O)C1c2ccccc2Oc2ccccc21)C1CCS(=O)(=O)C1` (stereo not shown): the “hERG current change (%, negative = inhibition) at 10uM” value was 4.56%.

Turning to `N/C(=N\OC(=O)COc1ccc(Cl)cc1Br)c1cccnc1`, the “hERG current change (%, negative = inhibition) at 10uM” value is -8.3%.

Regarding `CCC1(c2ccc(F)cc2)NC(=O)N(CC(=O)N2CC(=O)Nc3ccccc32)C1=O` (stereo not shown), the “hERG current change (%, negative = inhibition) at 10uM” value was -5.52%.

Turning to `COc1cc(NC(=O)C/C(C)=N/NC(=O)c2cccs2)c(OC)cc1Cl`, the “hERG current change (%, negative = inhibition) at 10uM” value amounted to -14.4%.

Regarding `O=C(CN1CCN(C(=O)c2ccco2)CC1)Nc1cccc(S(=O)(=O)N2CCCC2)c1`, the “hERG current change (%, negative = inhibition) at 10uM” value is on record as -16.2%.

In the case of `O=C(NCC1CCN(Cc2ccccc2Cl)CC1)Nc1ccccc1F`, the “hERG current change (%, negative = inhibition) at 10uM” value is recorded as -44.7%.
